Experimental data reported in PubChem BioAssay.

biological target: E3 ubiquitin-protein ligase XIAP (Homo sapiens) (UniProt P98170); test: small molecules binding XIAP protein – biophysical, small-molecule microarray, fluorescence 635 nm, primary screen (AID 1181); details: higher = more signal;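 also: score merges 667 nm emission and signal to noise over triplicate slides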
Sequence (P98170 whole entry, looked up): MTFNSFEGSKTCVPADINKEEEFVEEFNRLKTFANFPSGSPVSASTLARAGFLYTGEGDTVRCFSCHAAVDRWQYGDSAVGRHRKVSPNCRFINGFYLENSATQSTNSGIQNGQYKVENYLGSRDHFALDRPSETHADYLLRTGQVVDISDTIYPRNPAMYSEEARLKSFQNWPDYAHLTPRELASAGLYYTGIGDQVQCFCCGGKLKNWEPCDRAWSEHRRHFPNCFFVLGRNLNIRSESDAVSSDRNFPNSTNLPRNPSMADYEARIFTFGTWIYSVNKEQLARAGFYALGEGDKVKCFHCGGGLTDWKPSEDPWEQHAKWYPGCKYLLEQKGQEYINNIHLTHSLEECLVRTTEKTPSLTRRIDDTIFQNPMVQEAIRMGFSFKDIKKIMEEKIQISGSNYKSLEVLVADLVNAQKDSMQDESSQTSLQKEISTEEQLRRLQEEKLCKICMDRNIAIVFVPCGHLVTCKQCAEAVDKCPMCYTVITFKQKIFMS

| SMILES | composite z-score |
| --- | --- |
| CC(=O)c1ccc(C(O)C2C=CC3C(=O)N(c4ccccc4)C(=O)C3N2Nc2ccc(C(C)C)cc2)cc1 (centres undefined) | 0.102 |
| COc1ccccc1CN1C(=O)c2ccccc2[C@](Cc2ccccc2I)(C(=O)NCC(C)C)[C@@H]1c1ccc(CO)cc1 | -0.02 |
| C=CCNC(=O)[C@H]1[C@@H]2C(=O)O[C@@H](c3ccccc3)[C@@H](c3ccccc3)N2[C@@H](c2ccc(OCCO)cc2)[C@]12C(=O)Nc1ccc(C#CC3(O)CCCCCC3)cc12 | -0.224 |
| [N-]=[N+]=Nc1ccccc1C[C@@]1(C(=O)NCC(O)CO)N=C(c2ccc(OCCCO)cc2)O[C@@H]1c1ccccc1 (some centres undefined) | 0.0049 |
| CCOC(=O)c1cn(C[C@H](Cc2ccccc2)NC(=O)N[C@H](CO)CCc2oc(C(C)=O)c(C(=O)OC)c2C(=O)OC)nn1 | -0.0835 |
| Cc1ccc(S[C@]2(C(=O)NCCCN(C)C)CC(=O)N(Cc3ccccc3C(F)(F)F)[C@@H]2c2ccc(CO)cc2I)cc1 | 0.191 |
| COCCOC(=O)N1C(=O)[C@@]2(c3cc(C#CCNC(N)=O)ccc31)[C@H](C(=O)Nc1nc3ccccc3s1)[C@H]1C(=O)O[C@H](c3ccccc3)[C@H](c3ccccc3)N1[C@@H]2c1ccccc1OCCO | -0.155 |
| Cc1ccc(S[C@]2(C(=O)NC3CC3)CC(=O)N(C(C)C)[C@@H]2c2ccc(CO)cc2I)cc1 | -0.02 |
| COc1cc(CO)cc(I)c1O[C@H]1C=C(C(=O)NCCO)C[C@@H]2O[C@H]12 | 0.305 |
| CC(=O)NCCCC[C@@H]1NC(=O)[C@H]2C[C@@H](C(=O)NCCCCCCNC(=O)CS)[C@@H](c3cccc(OCCO)c3)N2C1=O | 0.0593 |
| C=CC[C@@]1(C(=O)OC)N=C(c2ccc(OCCCO)cc2)O[C@@H]1c1ccccc1N=[N+]=[N-] | 0.0142 |
| CCC(CC)C(O)C1C=CC2C(=O)N(c3ccccc3)C(=O)C2N1Nc1ccccc1F (centres undefined) | 0.172 |
| CN1C(=O)C2C(C1=O)C1C=C(CCCO)C2C(C2CC2)N1Cc1cccc(OC(F)(F)F)c1 (centres undefined) | 0.0105 |
| C=C(CCCC)C(=O)CC[C@H](OC(=O)c1ccccc1-c1ccccc1C(=O)O)c1ccc(OCCO)cc1 | 0.0652 |
| COC(=O)[C@@]1(Cc2ccc(F)cc2)[C@H]2c3cc(C(=O)N(C)C)n(C)c3C[C@H]2CN1C(=O)c1ccccc1 | 0.147 |
| O=C(NC1CC1)[C@@H]1c2ccccc2C(=O)N(Cc2cc(C(F)(F)F)cc(C(F)(F)F)c2)[C@H]1c1ccc(CO)cc1 | -0.0448 |
| [N-]=[N+]=Nc1ccccc1[C@@H]1OC(c2ccc(OCCCO)cc2)=N[C@]1(CCS(=O)(=O)c1ccccc1)C(=O)NCC(O)CO (some centres undefined) | -0.201 |
| CCCNC(=O)[C@@]1(Sc2ccc(C)cc2)CC(=O)N(Cc2ccccc2Cl)[C@@H]1c1ccc(CO)cc1I | -0.302 |
| COC(=O)[C@@]1(Cc2ccc(OC)cc2)[C@H]2c3cc(C(=O)N4CCCC4)n(CCn4cc([N+](=O)[O-])nc4C)c3C[C@H]2CN1C(=O)c1ccccc1 | 0.111 |
| COCC(=C=CC[C@H](O)c1ccccc1OCCO)C[C@H](O)COCc1ccccc1 | 0.151 |
| C=CC1c2cc(O)c(OC)cc2CCN1C (centres undefined) | 0.031 |
| COc1ccc([Si](C)(C)[C@H]2[C@H](CC(=O)N3CCC[C@H]3CO)O[C@@]3(C(=O)N(Cc4ccc(N5CCCCC5=O)cc4)c4ccccc43)[C@@H]2C)cc1 | 0.197 |
| Cc1ccc(F)cc1S(=O)(=O)N[C@H]1CCN(Cc2ccc(OC(C)C)cc2)C1 | -0.0773 |
| COC(=O)C(CC#Cc1ccc2c(c1)[C@]1(C(=O)N2)[C@H](c2ccccc2OCCO)N2[C@H](c3ccccc3)[C@H](c3ccccc3)OC(=O)[C@H]2[C@@H]1C(=O)N1CCc2cc(OC)c(OC)cc2C1)C(=O)OC | 0.132 |
